PubChem BioAssay AID720690 (Broad Institute, 2013)
Measured potencies and affinities stand elsewhere. A number with no mark means an inactive call.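 The calls were made as follows: active = every repeat run showing a signal drop whose fitted half-maximal concentration is at most twice the top tested concentration; inconclusive = repeat runs disagree, or flat partial drop, or poor fit; inactive = the rest.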

Test: general mammalian cell viability loss – activator set, cherry-pick, cytotoxicity control for miR-122 modulator project, dose response (AID 720690);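 also: 0% = neutral control wells and -100% = MG132 cytotoxic control wells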
Details: HEK293T viability, CellTiter-Glo luminescence, 48 h; series mostly up to 26 µM; activity change, negative = cytotoxicity: at the top concentration

| Structure (SMILES) | activity change, negative = cytotoxicity |
| --- | --- |
| C[C@H](CO)N1C[C@H](C)[C@@H](CN(C)CC2CCCCC2)Oc2c(NS(=O)(=O)c3cccs3)cccc2C1=O | 11% |
| COCC(=O)Nc1ccc2c(c1)C(=O)N(C)[C@@H]1CC[C@H](CC(=O)NCc3ccccc3F)O[C@H]1CO2 | -13.2% |
| COCC(=O)Nc1ccc2c(c1)C(=O)N(C)[C@@H]1CC[C@H](CC(=O)Nc3cn(C)nc3C)O[C@H]1CO2 | -4.99% |
| CC(C)C(=O)Nc1ccc2c(c1)C(=O)N(C)[C@@H]1CC[C@@H](CC(=O)N[C@H](C)c3ccccc3)O[C@@H]1CO2 | -3.75% [at 23.5 µM] |
| Cc1cc(C)cc(Oc2ccc(NC(=O)C3CC=CCC3C(=O)O)cc2)c1 (centres undefined) | -6.22% |
| C/C=C/c1ccc([C@@H]2[C@@H](CNC(=O)CC)N(Cc3ccccn3)[C@H]2CO)cc1 | -6.56% |
| CN1CCN(C(=O)C[C@H]2CC[C@@H]3[C@H](COc4ccc(NC(=O)c5cccs5)cc4C(=O)N3C)O2)CC1 | 7.14% |
| COc1ccc(S(=O)(=O)Nc2cccc3c2O[C@H](CN(C)CC2CCCCC2)[C@@H](C)CN([C@H](C)CO)C3=O)cc1 | 3.99% |
| COCC(=O)N1[C@@H](CO)[C@@H]2c3ccccc3N(C(=O)C3CC3)C[C@@H]21 | 0.653% |
| CN1C(=O)c2cc(NC(=O)c3cccc(F)c3)ccc2OC[C@H]2O[C@H](CC(=O)O)CC[C@H]21 | 1.11% |
| COCCN(C[C@@H]1[C@@H](c2ccccc2)[C@H](CO)N1C(=O)C1CC1)C(C)=O | -9.14% |
| CC(=O)N(C[C@@H]1N[C@@H](CO)[C@H]1c1ccc(-c2ccccc2)cc1)C(C)C | -5.09% |
| COc1ccc(NC(=O)Cn2nnc(C(=O)NCc3ccccc3OC)c2N)cc1Cl | 15.9% |
| COCC(=O)N(C)C[C@H]1[C@H](c2ccccc2)[C@@H](CO)N1C(=O)NC(C)C | -5.13% |
| Cc1ccnc(Nc2nc(-c3c(C)nc4sccn34)cs2)c1 | -39.7% |
| CCN(C[C@@H]1[C@@H](c2ccccc2)[C@@H](CO)N1S(C)(=O)=O)C(=O)C1CC1 | 6.32% |
| CCS(=O)(=O)Nc1ccc2c(c1)C(=O)N(C)[C@H]1CC[C@H](CC(=O)NCCCN3CCOCC3)O[C@H]1CO2 | -2.75% |
| CN1C(=O)c2cc(NC(=O)Nc3ccccc3Cl)ccc2OC[C@H]2O[C@H](CC(=O)O)CC[C@H]21 | 8.14% |
| CN(C(=O)C12CC3CC(CC(C3)C1)C2)C1CCS(=O)(=O)C1 (centres undefined) | -3.56% |
| CN(C[C@H]1[C@H](c2ccccc2)[C@@H](CO)N1CC1CC1)C(=O)c1cccc(F)c1 | -1.25% [at 23.5 µM] |

| Structure (SMILES) | activity change, negative = cytotoxicity |
| --- | --- |
| CCNC(=O)C[C@@H]1CC[C@H]2[C@@H](COc3ccc(NC(=O)c4ccc(C(F)(F)F)cc4)cc3C(=O)N2C)O1 | -6.62% [at 23.5 µM] |
| CCCNC(=O)C[C@H]1CC[C@@H]2[C@H](COc3ccc(NS(=O)(=O)c4ccccc4C)cc3C(=O)N2C)O1 | -4.31% [at 23.5 µM] |
| COc1ccc2[nH]c(C(=O)O)c(NS(=O)(=O)c3ccc(Cl)s3)c2c1 | -13.1% |
| CNC(=O)C[C@@H]1CC[C@@H]2[C@H](COc3ccc(NC(=O)NC(C)C)cc3C(=O)N2C)O1 | -16.3% |
| COc1cccc(CNC(=O)C[C@@H]2CC[C@H]3[C@H](COc4ccc(NC(C)=O)cc4C(=O)N3C)O2)c1 | -3.81% |
| CC(=O)Nc1ccc2c(c1)C(=O)N(C)[C@H]1CC[C@H](CC(=O)Nc3ccccc3Cl)O[C@@H]1CO2 | 0.573% |
| CC(C)C(=O)Nc1ccc2c(c1)C(=O)N(C)[C@@H]1CC[C@@H](CC(=O)NCCc3ccccc3)O[C@H]1CO2 | 11.2% |
| CO[C@@H]1CN(C)C(=O)c2ccc(NC(=O)c3ccc(Oc4ccccc4)cc3)cc2OC[C@H](C)NC[C@H]1C | -13.4% |
| CN1C(=O)c2cc(NS(C)(=O)=O)ccc2OC[C@@H]2O[C@H](CC(=O)O)CC[C@H]21 | -4.45% [at 23.5 µM] |
| CCCNC(=O)N1C[C@@H]2[C@H](c3ccccc31)[C@@H](CO)N2C(=O)C1CCOCC1 | -10.2% |
| CN1C(=O)c2cc(NC(=O)Cc3ccccc3)ccc2OC[C@H]2O[C@@H](CC(=O)NCc3ccc(Cl)cc3)CC[C@@H]21 | -7.94% |
| COCC(=O)N1[C@@H](CO)[C@@H]2c3ccccc3N(C(=O)c3cccnc3)C[C@@H]21 | -15.7% |
| CCC(=O)N1[C@H](CO)[C@@H](c2ccccc2)[C@@H]1CN(C)C(=O)CN1CCOCC1 | 2.2% [at 23.5 µM] |
| CCNC(=O)Nc1ccc2c(c1)C(=O)N(C)[C@@H]1CC[C@H](CC(=O)NCC3CC3)O[C@@H]1CO2 | 4.16% |
| CC(=O)c1cccc(S(=O)(=O)NCC2CCCCC2)c1 | 14.5% |
| CCCC(=O)Nc1ccc2c(c1)C(=O)N(C)[C@@H]1CC[C@H](CC(=O)Nc3cn(C)nc3C)O[C@@H]1CO2 | 9.32% [at 23.5 µM] |
| CNC(=O)C[C@H]1CC[C@H]2[C@@H](COc3ccc(NC(=O)C4CC4)cc3C(=O)N2C)O1 | -11.1% |
| CCn1nnnc1SCC(=O)Nc1nnc(C(C)C)s1 | 10.6% |
| COc1ccc(C(=O)N2C[C@H]3[C@@H](c4ccccc42)[C@@H](CO)N3C(=O)Cc2ccccn2)cc1 | -2.33% |
